Experiment [1] in a line: Quantitative High-Throughput drug screen in 47 multiple myeloma cell lines against the NCATS MIPE library collection: XG6_PLB cell viability assay (AID 1919865). Note: nearly all actives have a fitted effect of over 40% in size. Summed up:
(§1)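 MIPE 4.0 approved/investigational drugs; 500 cells/well; 48 h 37 °C humidified 5% CO2; CTG luminescence readout; DMSO = 100%, media = 0% viability.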

Experiment [2] in a line: Quantitative High-Throughput drug screen in 47 multiple myeloma cell lines against the NCATS MIPE library collection: XG1_PLB cell viability assay (AID 1919866). Note: nearly all actives have a fitted effect of over 35% in size. The procedure, abridged: as §1
Experiment [3] is described as follows: Quantitative High-Throughput drug screen in 47 multiple myeloma cell lines against the NCATS MIPE library collection: VP6_DJ cell viability assay (AID 1919867). Note: nearly all actives have a fitted effect of over 40% in size. The procedure, abridged: as §1
Experiment [4] can be described thus: Quantitative High-Throughput drug screen in 47 multiple myeloma cell lines against the NCATS MIPE library collection: UTMC2_PLB cell viability assay (AID 1919868). Note: nearly all actives have a fitted effect of over 55% in size. The procedure, abridged:
as §1

Experiment [5] in a line: Quantitative High-Throughput drug screen in 47 multiple myeloma cell lines against the NCATS MIPE library collection: PE2_PLB cell viability assay (AID 1919869). Note: nearly all actives have a fitted effect of over 35% in size. Summed up:
as §1

Experiment [6] in a line: Quantitative High-Throughput drug screen in 47 multiple myeloma cell lines against the NCATS MIPE library collection: PCM6_Riken cell viability assay (AID 1919870). Note: nearly all actives have a fitted effect of over 30% in size. Summed up: as §1
A short description of experiment [7]: Quantitative High-Throughput drug screen in 47 multiple myeloma cell lines against the NCATS MIPE library collection: KMS11_JCRBsus cell viability assay (AID 1919873). Note: nearly all actives have a fitted effect of over 50% in size. Summed up:
as §1

A short description of experiment [8]: Quantitative High-Throughput drug screen in 47 multiple myeloma cell lines against the NCATS MIPE library collection: OPM2_DSMZ cell viability assay (AID 1919872). Note: nearly all actives have a fitted effect of over 30% in size. Summed up: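 We plated 500 myeloma cells per well, pinned in MIPE 4.0 compounds, and incubated for 48 hours at 37C. ATP was then quantified with CellTiter-Glo, with DMSO and media-only wells defining 100% and 0%.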

Experiment [9] is described as follows: Quantitative High-Throughput drug screen in 47 multiple myeloma cell lines against the NCATS MIPE library collection: U266_ATCC cell viability assay (AID 1919864). Note: nearly all actives have a fitted effect of over 35% in size. The procedure, abridged:
as §1

Experiment [10] is described as follows: Quantitative High-Throughput drug screen in 47 multiple myeloma cell lines against the NCATS MIPE library collection: RPMI8226_ATCC cell viability assay (AID 1919871). Note: nearly all actives have a fitted effect of over 30% in size. Summed up: as §1

Results filed as inconclusive are left out. The source made the active and inactive calls. Calls come from the whole dose curve; as a rule, active = well fitted cell-killing curve with a large enough effect; inconclusive = small, poorly fitted or top-dose-only effect, or effect the other way; inactive = no such curve, though single readings can be large or run the other way. Non-standard residues stand in square brackets, D forms with d. Residues, ends and D or L forms follow the SMILES beside them. *: point of attachment. Sta = CC(C)C[C@H](N)[C@@H](O)CC(=O)O; Isovaleryl = CC(C)CC(=O)*

This is an account of results in PubChem BioAssay (NCATS).
Potency is the fitted concentration of half-maximal effect.

For the molecule `Nc1nc(N)c(N=O)c(OCC2CCCCC2)n1`, the Potency in experiment [1] is 2.96 µM (active); in experiment [2], 4.69 µM (active); in experiment [3], 2.96 µM (active); in [4] it was 5.26 µM (active); in [5], 9.35 µM (active); in experiment [6] it was 5.26 µM (active). In addition, in experiment [7], the Potency was 6.62 µM (active).

Take `COC(=O)C1=C(C)NC(C)=C(C(=O)OCCCN2CCC(c3ccccc3)(c3ccccc3)CC2)C1c1cccc([N+](=O)[O-])c1` (configuration not stated): the Potency entry in [1], in [2], in [3], in experiment [4], in [5] and in experiment [8] was “inactive” each time. Further, the Potency entry in experiment [7] was “inactive”.

In the case of `S=c1nc[nH]c2nc[nH]c12`, the Potency was 2.35 µM (active) in [1]; 1.66 µM (active) in experiment [2]; 5.26 µM (active) in experiment [3]; 14.8 µM (active) in [4]; 4.18 µM (active) in experiment [5].

As for `Cc1nccn1CC1CCc2c(c3ccccc3n2C)C1=O` (configuration not stated), the Potency in [9] is 23.5 µM (active). Further, the Potency entry in experiment [5], in [6], in [10] and in experiment [8] was “inactive” in each case.

On to `C[C@H](Cn1cnc2c(N)ncnc21)OCP(=O)(O)O`, for which the Potency result in [1], in experiment [2], in [3], in experiment [4], in [5] and in [8] was “inactive” each time. Also, the Potency entry in [7] was “inactive”.

Regarding `Cc1ccc(C(=O)c2cc(O)c(O)c([N+](=O)[O-])c2)cc1`, the results for the Potency in experiment [1], in experiment [4] and in [5] were 23.5 µM (active), 26.4 µM (active) and 23.5 µM (active), respectively.

On to `CNC[C@H](O)c1ccc(O)c(O)c1`, for which the Potency entry in experiment [1], in experiment [2] and in [6] was “inactive” each time. Moreover, the Potency in experiment [10] is 42.9 µM (active); in experiment [7] it was 19.1 µM (active).

Consider `O=P(O)(O)C(O)(Cn1ccnc1)P(=O)(O)O`, for which the Potency result in [1], in [5], in experiment [10] and in experiment [7] was “inactive” each time.

For `Cc1ncc([N+](=O)[O-])n1CC(C)O` (configuration not stated), the results for the Potency in experiment [2], in [3] and in experiment [4] were 10.5 µM (active), 18.7 µM (active) and 18.7 µM (active), respectively. Moreover, the Potency result in [8] and in [7] was “inactive” throughout.

Consider `O=C(CS(=O)Cc1ccco1)NCC=CCOc1cc(CN2CCCCC2)ccn1` (configuration not stated), for which the results for the Potency in experiment [1] and in [3] were 14.8 µM (active) and 16.6 µM (active), respectively. For the same molecule, the Potency result in experiment [5], in experiment [8] and in [7] was “inactive” throughout.

As to `Cc1cccc(CN2CCN(C(c3ccccc3)c3ccc(Cl)cc3)CC2)c1` (configuration not stated), the Potency was 14.8 µM (active) in [1], 20.9 µM (active) in experiment [4] and 16.6 µM (active) in experiment [6].

Turning to `Cc1cc(Cl)ccc1OCCCC(=O)NO`, the Potency is 1.05 µM (active) in experiment [2]; 3.72 µM (active) in [3]; 9.35 µM (active) in [4]; 7.43 µM (active) in [5]; 2.35 µM (active) in experiment [6]. Further, the Potency result in experiment [10] and in experiment [8] was “inactive” throughout.

As to `CC(S)C(=O)NCC(=O)O` (configuration not stated), the Potency result in [1], in experiment [2], in experiment [5], in experiment [10], in [8] and in experiment [7] was “inactive” in each case.

On to `CC(C)CC(=O)N[C@H](C(=O)N[C@H](C(=O)N[C@@H](CC(C)C)[C@@H](O)CC(=O)N[C@@H](C)C(=O)N[C@@H](CC(C)C)[C@@H](O)CC(=O)O)C(C)C)C(C)C` (Isovaleryl-VV[Sta]A[Sta]-OH), for which the Potency entry in experiment [1], in [5] and in experiment [7] was “inactive” in each case. The Potency in experiment [2] was 16.6 µM (active).

For the molecule `Cc1ccc(NC(=O)c2ccc(CN3CCN(C)CC3)cc2)cc1Nc1nccc(-c2cccnc2)n1`, the Potency in experiment [1] is 33.2 µM (active); in [3], 23.5 µM (active); in [6], 18.7 µM (active). Besides, the Potency entry in [10] is “inactive”.

Turning to `NNc1nncc2ccccc12`, the Potency entry in experiment [1], in experiment [2], in experiment [5], in [6], in experiment [10] and in experiment [8] was “inactive” each time. Also, the Potency entry in experiment [7] is “inactive”.

As for `C[Se]CCC(N)C(=O)O` (configuration not stated), the Potency entry in [2], in experiment [4], in experiment [5], in experiment [10] and in experiment [7] was “inactive” in each case.

As to `CC1=C(C)C(=O)C(C(CCCCCC(=O)O)c2ccccc2)=C(C)C1=O` (configuration not stated), the Potency entry in [2] is “inactive”. The Potency in experiment [3] is 3.72 µM (active); in experiment [6] it was 2.09 µM (active).

As to `CS(=O)(=O)OCCCCOS(C)(=O)=O`, the Potency entry in experiment [1], in experiment [2], in [5], in [8] and in experiment [7] was “inactive” in each case.

As to `CCc1nc(N)nc(N)c1-c1ccc(Cl)cc1`, the Potency entry in experiment [1] was “inactive”. Further, the Potency is 3.72 µM (active) in [2] and 16.6 µM (active) in experiment [7].

Regarding `CCOC(=O)C(C)Oc1cccc2c(=O)n(CC(=O)Nc3ccc4c(c3)OCCO4)ccc12` (configuration not stated), the Potency entry in experiment [1], in [2], in experiment [5], in experiment [6], in [10] and in [7] was “inactive” in each case.

With `Oc1ccc(OCc2ccccc2)cc1`, the Potency entry in [2], in experiment [4], in [5], in [6] and in experiment [7] was “inactive” in each case.

With `CN(C)[C@@H](CCOc1cccc2ccccc12)c1ccccc1`, the Potency was 16.6 µM (active) in experiment [2]; 26.4 µM (active) in [3]; 23.5 µM (active) in [5]; 18.7 µM (active) in [6]; 16.6 µM (active) in experiment [10]; 23.5 µM (active) in experiment [7].

In the case of `Cc1cc(O)c2c(c1)C(=O)c1cc(O)cc(O)c1C2=O`, the Potency entry in experiment [2], in experiment [3], in experiment [4] and in [7] was “inactive” throughout. The Potency in experiment [10] is 23.5 µM (active).

`CN(c1nccc(=O)[nH]1)C1CCN(c2nc3ccccc3n2Cc2ccc(F)cc2)CC1`: the Potency in [2] was 18.7 µM (active); in experiment [3] it was 23.5 µM (active); in experiment [4] it was 16.6 µM (active). The Potency result in experiment [10], in experiment [8] and in experiment [7] was “inactive” throughout.

Regarding `Cn1c(NCCN(CCO)CCCc2ccc([N+](=O)[O-])cc2)cc(=O)n(C)c1=O`, the Potency in [1] is 20.9 µM (active); in [2], 26.4 µM (active). Also, the Potency result in experiment [10] was “inactive”.

With `Nc1nc(OCc2ccccc2)c2[nH]cnc2n1`, the figures for the Potency in experiment [1] and in [2] were 16.6 µM (active) and 13.2 µM (active), respectively. For the same molecule, the Potency entry in experiment [10], in [8] and in experiment [7] was “inactive” throughout.

For `CCCc1cc(=O)[nH]c(=S)[nH]1`, the Potency entry in experiment [2], in experiment [3], in [5], in experiment [6], in experiment [10] and in [8] was “inactive” in each case. In [7], the Potency result was “inactive”.

Turning to `CC[C@]1(O)C[C@H]2CN(CCc3c([nH]c4ccccc34)[C@@](C(=O)OC)(c3cc4c(cc3OC)N(C=O)[C@H]3[C@@](O)(C(=O)OC)[C@H](OC(C)=O)[C@]5(CC)C=CCN6CC[C@]43[C@@H]65)C2)C1`, in experiment [1], the Potency result is “inactive”. Also, the Potency is 0.0093 µM (active) in experiment [4], 0.0093 µM (active) in experiment [10] and 0.003 µM (active) in experiment [8].
